An excerpt weighted towards active compounds, which were near 9.2% of everything screened.
LMNA splice mod – modulators of lamin A splicing; HeLa LMNA splicing GFP/RFP minigene ratio, 48 h; Potency, µM (series often up to 46.1 µM), for inactives: at the highest dose ratio change, negative = inhibition, hits mostly inhibitors; 200,000 tested, 0.01% active; AID 1487; active means well fitted inhibition curve with a large enough effect in the signal ratio, with a control signal flat, not every such curve was filed as active; inconclusive means small, poorly fitted or top-dose-only effect, or effect the other way, or a change in a side signal; the % refers to the signal ratio; further: on the % scale 0 is the no-effect control and ±100 the full control effect
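S3 HeLa stable clones carrying a lamin A-EGFP splicing minigene plus DsRed2 were seeded at 600 cells/well in Opti-MEM with 2% FBS, pin-dosed and incubated 48 h at 37°C. Acumen cytometry (488 nm) gave the GFP/RFP total-intensity ratio.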
HttQ103 aggreg – mutant huntingtin aggregation inhibition | PC12 HttQ103-GFP aggregates, Acumen cytometry, 40 h | Potency, µM (doses to about 46.1 µM), for the others: at the top dose activity change, negative = inhibition, hits mostly inhibitors | 220,000 tested, 1.1% active | AID 1688; active means well fitted curve in the direction sought with a large enough effect; inconclusive means small, poorly fitted or top-dose-only effect, or another doubt; inactive means no such curve, though single readings can be large; an effect the other way counts as inactive or inconclusive; further: on the % scale 0 is the no-effect control and ±100 the full control effect; nearly all actives have a fitted effect of over 60% in size
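Aggregates are detected as GFP objects 1–25 µm with signal 6 STDEV over background in lysates of induced PC12 cells. These carry Huntingtin exon 1 with 103 glutamines fused to GFP under an ecdysone promoter; compounds titrated.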
HPGD inh – HPGD (human) dehydrogenase inhibition; P15428; Potency, µM, inactives show top-dose activity change, negative = inhibition, usual class: inhibitors; purified HPGD, NADH fluorescence kinetic, PGE2 substrate; 150,000 tested, 4.3% active; further: on the % scale 0 is the no-effect control and ±100 the full control effect
Target sequence (P15428 whole entry, looked up): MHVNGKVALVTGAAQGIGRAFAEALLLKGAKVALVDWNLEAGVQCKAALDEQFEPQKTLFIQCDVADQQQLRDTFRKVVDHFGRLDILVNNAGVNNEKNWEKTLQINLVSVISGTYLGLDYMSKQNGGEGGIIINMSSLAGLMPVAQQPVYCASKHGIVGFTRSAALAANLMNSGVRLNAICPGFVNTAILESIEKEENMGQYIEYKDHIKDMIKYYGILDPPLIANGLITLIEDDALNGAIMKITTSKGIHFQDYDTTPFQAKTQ
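20 nM HPGD preincubated 15 min at room temperature with compound in 50 mM Tris-HCl pH 8, 0.01% Tween 20. Started with 1 mM NAD+ and 30 uM prostaglandin E2; NADH fluorescence (360/450 nm) read 5 times over 30-s intervals, last minus first.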
HTT ATP protect – Huntington cell model cytoprotection by ATP luminescence; PC12 HTT-Q103 induced, cytoprotection, ATP luminescence, 40 h; AID 1471; 230,000 tested, 0.14% active; Potency, µM (titrated, usually from 56.4 µM), for inactives: cytoprotection (ATP increase), actives largely listed as activators; active means well fitted curve in the direction sought with a large enough effect; inconclusive means small, poorly fitted or top-dose-only effect, or another doubt; inactive means no such curve, though single readings can be large; an effect the other way counts as inactive or inconclusive; further: % of control where 0% means no effect; nearly all actives have a fitted effect of over 45% in size
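PC12 cells with ecdysone-inducible HTT exon 1 Q103-GFP, induced with 100 nM tebufenozide and co-treated with library compounds in a dose series (1536-well, 1500 cells/well). Cytoprotection read as ATP content by ATPlite luminescence.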
ALDH1A1 inh – inhibitors of human aldehyde dehydrogenase 1A1; P00352; 220,000 tested, 7.3% active; Potency, µM (titrated, usually from 75.3 µM), without a hit: top-dose activity, negative = inhibition, actives largely listed as inhibitors; AID 1030; Purified ALDH1A1, NADH fluorescence, propionaldehyde substrate;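 further: plate controls were no enzyme wells and a reference inhibitor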
JMJD2E inh – inhibitors of human JMJD2E histone demethylase; JMJD2E catalytic domain, FDH-coupled NADH fluorescence (FDH is formaldehyde dehydrogenase); Potency, µM (titrated, usually from 57.1 µM), inactives show at the highest dose activity change, negative = inhibition, most hits filed as inhibitors; 230,000 tested, 1.6% active; AID 2147;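 further: 0% = wells with enzyme and -100% = buffer wells without enzyme; nearly all actives have a fitted effect of over 50% in size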
Target sequence (B2RXH2 1-337 limits assumed): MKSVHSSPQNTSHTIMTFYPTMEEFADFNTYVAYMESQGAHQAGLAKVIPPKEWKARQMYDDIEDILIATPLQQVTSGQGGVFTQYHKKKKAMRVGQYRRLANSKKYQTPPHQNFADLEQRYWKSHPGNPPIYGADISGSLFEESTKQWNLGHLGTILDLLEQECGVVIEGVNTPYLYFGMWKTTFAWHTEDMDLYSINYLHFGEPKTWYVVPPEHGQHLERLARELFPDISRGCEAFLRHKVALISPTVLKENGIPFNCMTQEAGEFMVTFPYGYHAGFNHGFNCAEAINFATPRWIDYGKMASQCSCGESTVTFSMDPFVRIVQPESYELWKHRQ
* = called active by the depositor; ? = inconclusive; . = not tested or not shown; [ ] = another dose, or the depositor's remark. Unless noted, the call rests on the fitted dose curve; in most records, active means well fitted inhibition curve with a large enough effect (not every such curve was filed as active); inconclusive means small, poorly fitted or top-dose-only effect, or another doubt; inactive means no such curve, though single readings can be large or run the other way. Potency means the concentration at half of the fitted maximal effect.

SMILES	LMNA splice mod	HttQ103 aggreg	HPGD inh	HTT ATP protect	ALDH1A1 inh	JMJD2E inh
O=[N+]([O-])c1ccc(/C=C2\CCC(C3=CCCC3)=C2N2CCOCC2)cc1	?	?	-14%	.	14µM*	?
CC(C)CSc1nc2c(c(=O)[nH]c(=O)n2C)n1CC(O)COc1cccc2ccccc12 (centres undefined)	0%	8%	13µM*	-12%[10 µM]	18µM*	4%
O=C1CNC(=O)/C1=C\c1ccc(O)cc1	-13%	-8%	-21%	-20%[10 µM]	?	-4%
CCOc1ccccc1C(=O)N1CCC(n2nnc3cc(C(F)(F)F)ccc32)CC1	-3%	?	-4%	18%[10 µM]	28µM*	-4%
Oc1ccc(-c2n[nH]c(=S)n2-c2ccc3c(c2)OCCO3)cc1	-9%	30%	20µM*	-2%[10 µM]	25µM*	?
NNC(=O)c1nc[nH]c1C(=O)Nc1ccccc1[N+](=O)[O-]	-8%[46 µM]	-5%	.	-63%	0.79µM*	11%
O=C(Nc1ccc(Oc2cccnc2)cc1)c1ccccc1Cl	-13%	11µM*	.	.	?	-6%
Cc1c(N=Nc2c(-c3ccc([N+](=O)[O-])cc3)[nH]n(C(N)=S)c2=O)cccc1[N+](=O)[O-]	.	?	.	.	22µM*	-10%
O=[N+]([O-])c1cc(/C=N\Nc2nccs2)ccc1O	-6%	-20%	8.9µM*	-36%	?	?
CCOc1ccccc1CNC(=O)C1CCCN(c2ncnc3onc(-c4ccc(F)cc4)c23)C1 (centres undefined)	-2%[46 µM]	.	.	.	.	.
CC(=O)NCCNc1ncncc1-c1ccccc1CN(C)C	4%	.	.	10%	10%	.
CC(C(=O)OCC(=O)c1ccccc1)N1C(=O)C2C3CCC(C3)C2C1=O (centres undefined)	-1%[46 µM]	-8%	.	5%	-1%	-5%
O=c1c2c(ncn2C2CCCC2)n(Cc2ccccc2)c(=O)n1CCOc1ccccc1	?	-10%	-19%	-4%[10 µM]	11%	4%
Cc1cc(N=NC(=O)c2ccccc2)ccc1O	-10%[46 µM]	-21%	.	-4%[10 µM]	22µM*	?
CCCCn1c(O)c(/C=C/C=C/C=Nc2ccccc2)sc1=S	?	15%	.	-19%	18µM*	-10%
CCc1cccc(NC(=O)C2CCCN(c3ncnc4onc(-c5ccc(F)cc5)c34)C2)c1 (centres undefined)	-12%[46 µM]	.	.	.	.	.
CN(N=O)C(=O)N[C@H]1[C@@H](O)[C@H](O)[C@H](CO)O[C@@H]1O	?	-8%[20.6 µM]	-4%	?	-11%[20.9 µM]	?
CCC(=O)NCCCCCCNC(=O)CC	19%	6%[9.22 µM]	4%	8%	13%	8%
CCOC(=O)c1cc(-c2ccccc2)sc1NC(=O)c1ccc(OC)cc1	13%	-1%	3.5µM*	11%	?	13%
COCC(C)n1c(C)cc(C(=O)CSc2nc3ccccc3c(=O)[nH]2)c1C (centres undefined)	?	?	32µM*	-95%	-8%	?
COc1ccc(CCNC(=S)NC(=O)c2c(-c3ccccc3Cl)noc2C)cc1OC	.	9%[9.22 µM]	.	9%[10 µM]	.	-5%
COCCCNC(=O)Cn1c(=O)n(CC(=O)NCCc2ccc(OC)c(OC)c2)c(=O)c2sccc21	.	13%	.	-16%[10 µM]	-13%	7%
Cc1ccc(Cn2c(C(=O)NCCCN3CCOCC3)cc3sccc32)cc1	-8%	31%	-18%	18%[10 µM]	?	-6%
Cc1ccc(NC(=O)CSCc2ccco2)cc1	-11%[46 µM]	2%	.	.	22µM*	-4%
Cc1ccc(N/C(N)=N/c2nc3c(c(=O)[nH]2)CCCC3)c(C)c1	4%	8%	-28%	13%	-5%	9%
SMILES	LMNA splice mod	HttQ103 aggreg	HPGD inh	HTT ATP protect	ALDH1A1 inh	JMJD2E inh
CCC(CO)NCc1ccc(Br)cc1 (centres undefined)	.	25%	.	-16%[10 µM]	-9%	7%
Cc1ccc(/C=C/c2onc(C)c2S(=O)(=O)N2CCC(C(=O)N3CCN(c4cccc(C)c4)C(C)C3)CC2)cc1 (centres undefined)	-11%[46 µM]	.	.	.	.	.
O=c1[nH]c(=O)n(Cc2ccccc2)c2nc(-c3cccs3)n(CCO)c12	7%[46 µM]	13%[9.22 µM]	.	-2%[10 µM]	?	?
CCOC(=O)C1CCN(C(c2cccnc2)c2c(NC(=O)c3ccco3)sc(C)c2C)CC1 (centres undefined)	?	7.9µM*	-29%	28%	?	?
CC(SC#N)C(=O)C12CC3CC(CC(C3)C1)C2 (centres undefined)	.	12%	.	?	8.9µM*	-2%
CS(=O)(=O)c1ccc([C@H](O)[C@H](CO)NC(=O)C(Cl)Cl)cc1	?	.	0%	?	4%[20.9 µM]	4%[25.5 µM]
CC(=O)NN1C(=O)/C(=C/c2ccc(Br)o2)SC1=S	-14%	-8%[9.22 µM]	?	7%	25µM*	?
CN1Cc2ccccc2CC1CNCc1c(C(=O)N2CCCC2)nc2ccccn12 (centres undefined)	.	2%	.	6%	?	7%
CCS(=O)(=O)c1nc(S(=O)(=O)c2ccc(C)cc2)c(NCc2ccccn2)s1	.	7%	.	-11%	?	5%
COc1ccc(CCNC(=O)C23CN(Cc4ccccc4)CC2C(c2ccc([N+](=O)[O-])cc2)=NO3)cc1 (centres undefined)	-4%	11%	-23%	-24%[10 µM]	16µM*	-2%
C/C(Cc1nnn(-c2cc(C)on2)n1)=N\O	.	-3%[9.22 µM]	.	-1%[10 µM]	.	0%
C=CCn1c(SCC(=O)O)nc2sc(CC)cc2c1=O	.	-10%[9.22 µM]	.	-12%[10 µM]	?	?
COc1ccccc1/C=C/C=N/n1c(-c2cc(C)[nH]n2)n[nH]c1=S	-10%	-20%	14µM*	17%[10 µM]	?	?
COc1cccc(N2CCN(S(=O)(=O)c3cc(-c4cc(C)no4)ccc3C)CC2)c1	-6%[46 µM]	.	.	.	.	.
c1cn2cc(-c3ccc4c(c3)OCO4)nc2s1	9%	5%	32µM*	-79%	8.9µM*	1%
O=C1C(Cl)=C(N2CCC(C(=O)O)CC2)C(=O)c2ccccc21	.	10%[9.22 µM]	.	-4%[10 µM]	.	-20%
CC(C)Cn1c(N)c(C(=O)CSc2ccc3c(c2)OCCO3)c(=O)n(C)c1=O	?	2µM*	-7%	-26%	0%	1%
S=c1[nH]nc(-c2cccc(Br)c2)o1	13%	-26%	-22%	21%[1.9 µM]	6.3µM*	?
COc1cc(-c2ccc(N=C=O)c(OC)c2)ccc1N=C=O	.	.	?	-8%	?	.
COc1ccc(C(=O)CC(c2ccccc2)C2CCCCC2=O)cc1 (centres undefined)	-11%	6%	-15%	-1%	0.5µM*	-4%
